Reference: PubChem BioAssay (NCI)
Compounds without any hit were thinned out: in the full panel of roughly 83,000, 20% have a hit.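 The test compound was applied at a single concentration to cells in 96-well plates for 48 hours, and percent growth was recorded.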 Active and inactive are the calls of the source. Rule for the calls: active = growth percent below 10; inactive = the rest.

Assays:
Assay in all cases: NCI-60 one-dose screen, 48 h (100 = growth as untreated, 0 = no growth, -100 = all killed)
Conditions in all cases: 10 µM unless noted
[1] = test system: NCI-H23 lung
[2] = test system: NCI-H226 lung
[3] = test system: NCI-H322M lung
[4] = test system: HOP-62 NSCLC
[5] = test system: NCI-H460 lung
[6] = test system: HOP-92 NSCLC
[7] = test system: NCI-H522 lung
[8] = test system: A549/ATCC NSCLC
[9] = test system: 786-0 renal
[10] = test system: COLO 205 colon
[11] = test system: DU-145 prostate
[12] = test system: K-562 leukemia
[13] = test system: MALME-3M melanoma
[14] = test system: MDA-MB-231 breast
[15] = test system: RXF 393 renal
[16] = test system: SF-268 CNS
[17] = test system: SF-295 CNS
[18] = test system: SF-539 CNS
[19] = test system: UACC-257 melanoma
[20] = test system: M14 melanoma

Measured: growth

Cc1oc(-c2ccccc2Cl)cc1C(=O)Nc1ccc(S(N)(=O)=O)cc1
inactive: [1] 96.4% | [2] 96.1% | [3] 102% | [4] 105% | [5] 107% | [6] 107% | [7] 97.3% | [8] 105% | [9] 103% | [10] 116% | [11] 104% | [12] 96.3% | [13] 98.6% | [14] 93.3% | [15] 111% | [16] 104% | [17] 104% | [18] 95.4% | [19] 95% | [20] 93.8%

N#CC1=C(N)Oc2c(c(N)nn2-c2ccccc2)C1c1ccc(Cl)cc1 (stereo not given)
inactive: [1] 93.4% | [2] 87.2% | [3] 101% | [4] 89.8% | [5] 103% | [6] 92.7% | [7] 87.6% | [8] 100% | [9] 98.8% | [10] 106% | [11] 99.6% | [12] 106% | [13] 106% | [14] 87.5% | [15] 93.8% | [16] 94.1% | [17] 96.6% | [18] 98.4% | [19] 105% | [20] 103%

Cc1ccc(-c2nc([P+](c3ccccc3)(c3ccccc3)c3ccccc3)c(N3C[C@H]4C[C@H](C3)c3cccc(=O)n3C4)o2)cc1
inactive: [1] 82.3% | [2] 108% | [3] 94.3% | [4] 90.4% | [5] 105% | [6] 62.6% | [7] 74.3% | [8] 99.1% | [9] 97.1% | [10] 48.9% | [11] 98.3% | [12] 47.3% | [13] 74.5% | [14] 90.9% | [15] 79.8% | [16] 91.1% | [17] 96.1% | [18] 99.7% | [19] 37.5% | [20] 82.3%

CN1CCN(CCOc2ccc(-c3cnc4c(-c5ccccc5F)cnn4c3)cc2)CC1
active: [5] -63.3% | [6] 2.22% | [9] -73.5% | [10] -79.3% | [12] -50.3% | [13] 7.94% | [19] -7.9% | [20] -80.3%
inactive: [1] 46.5% | [2] 105% | [3] 57.9% | [4] 64.7% | [7] 66.8% | [8] 22.4% | [11] 60.9% | [14] 29.2% | [15] 50% | [16] 63.9% | [17] 65% | [18] 51.3%

C=C1C(=O)O[C@H]2[C@H]1CC/C(COC(=O)N[C@H](Cc1c[nH]c3ccccc13)C(=O)OC)=C\CC[C@@]1(C)O[C@@H]21
active: [6] 3.25% | [7] -71.4% | [9] -56.3% | [10] -36.2% | [12] 7.14% | [13] 4.76% | [15] -25.5%
inactive: [1] 68.8% | [2] 85.6% | [3] 86.3% | [4] 64.6% | [5] 64% | [8] 82.4% | [11] 40.9% | [14] 26.8% | [16] 72.6% | [17] 91.9% | [18] 11.6% | [19] 63.7% | [20] 44.1%

O=C1CCC/C=C\C[C@H]2C=C(Cl)C(=O)/C2=C/C[C@H](CCCCC(F)(F)F)OC(=O)CCC/C=C\C[C@H]2C=C(Cl)C(=O)/C2=C/C[C@H](CCCCC(F)(F)F)O1
active: [1] -35.2% [7.5 µM] | [2] -19.3% [7.5 µM] | [3] -36.9% [7.5 µM] | [4] -29.9% [7.5 µM] | [5] -33.2% [7.5 µM] | [6] -58.4% [7.5 µM] | [7] -62.2% [7.5 µM] | [8] -44.5% [7.5 µM] | [9] -55% [7.5 µM] | [10] -57.2% [7.5 µM] | [11] 0.342% [7.5 µM] | [12] 1.45% [7.5 µM] | [13] -18.2% [7.5 µM] | [14] -22.9% [7.5 µM] | [15] -92% [7.5 µM] | [16] 6.24% [7.5 µM] | [17] -37.6% [7.5 µM] | [18] -12.5% [7.5 µM] | [19] -55.3% [7.5 µM] | [20] -62.1% [7.5 µM]

NC1=NN(c2ccccc2)C(=O)/C1=C/c1ccc(Cl)cc1
active: [14] -99%
inactive: [1] 98% | [2] 99.2% | [3] 97.8% | [4] 95.3% | [5] 99.1% | [6] 91.6% | [7] 90.6% | [8] 98.5% | [9] 94.4% | [10] 95.7% | [11] 107% | [12] 102% | [13] 92.4% | [15] 107% | [16] 102% | [17] 113% | [18] 111% | [19] 97.3% | [20] 97.2%

Cc1csc(Nc2nc(-c3cccc(Br)c3)nc(C(Cl)(Cl)Cl)n2)n1
inactive: [1] 85.6% | [2] 110% | [4] 34% | [6] 51.2% | [7] 97.1% | [9] 75.2% | [12] 84% | [13] 98.8% | [14] 15.5% | [15] 20.2% | [16] 78.1% | [17] 20.7% | [18] 41% | [19] 60.6% | [20] 86.4%
active: [3] -29.9% | [5] 9.54% | [8] 5.62% | [10] 4.32% | [11] -5.72%

Cc1ccc(-c2nc([P+](c3ccccc3)(c3ccccc3)c3ccccc3)c(N3CCOCC3)o2)cc1
inactive: [9] 15.9% | [11] 12.9% | [16] 12.5% | [18] 19.3%
active: [1] -9.72% | [2] -2.72% | [3] 7.88% | [4] -41.5% | [5] 3.34% | [6] -28.7% | [7] 0.415% | [8] 9.89% | [10] -70% | [12] 4.64% | [13] -18.8% | [14] -0.628% | [15] -1.34% | [17] -10.3% | [19] -4.98% | [20] 0.413%

CCN1CCN(C(=O)[C@]23CCC(C)(C)C[C@H]2C2=CC[C@@H]4[C@@]5(C)CC/C(=N/O)C(C)(C)[C@@H]5CC[C@@]4(C)[C@]2(C)CC3)CC1
inactive: [1] 69.7% | [2] 66.5% | [3] 86.1% | [4] 76.9% | [5] 72% | [6] 52.7% | [7] 45.2% | [8] 74% | [9] 57.5% | [10] 87.9% | [11] 86.4% | [12] 58.8% | [13] 62.9% | [15] 81.2% | [16] 67.2% | [17] 65.7% | [18] 80.4% | [19] 80.4% | [20] 65.6%
active: [14] 9.19%

Cn1c2c(Cl)c(Cl)ccc2c2c(C#N)c[nH]c(=O)c21
inactive: [1] 91% | [2] 94.5% | [3] 129% | [4] 94.1% | [5] 96.2% | [6] 78.6% | [7] 95.5% | [8] 93.3% | [9] 97.4% | [10] 115% | [11] 109% | [12] 106% | [13] 140% | [14] 98.5% | [15] 97.2% | [16] 99% | [17] 97.8% | [18] 84.6% | [19] 98.1% | [20] 105%

Cn1cc(-c2csc(-c3cn(CCCN4CCCCC4)c4ccc(Br)cc34)n2)c2cccnc21
inactive: [1] 43.3% | [2] 75.9% | [3] 49.7% | [6] 31.5% | [7] 11.7% | [15] 23.3% | [16] 46.1% | [17] 31.8% | [19] 68.1%
active: [4] -56.5% | [5] -66.8% | [8] -49% | [9] -75.9% | [10] -79.5% | [11] -26.5% | [12] -63.6% | [13] -25.7% | [14] -50.7% | [18] -73% | [20] -88.1%

Cc1nn(-c2ccc(Cl)cc2)c(=O)n1CCn1cnc2ccccc21
inactive: [1] 96.2% | [2] 103% | [3] 96.8% | [4] 101% | [5] 107% | [6] 101% | [7] 85.3% | [8] 106% | [9] 87.4% | [10] 118% | [11] 114% | [12] 97.1% | [13] 109% | [14] 111% | [15] 107% | [16] 107% | [17] 82.8% | [18] 101% | [19] 103% | [20] 96.7%

COc1cc2nc(Cl)nc(Nc3cccc(C(=O)/C=C/c4ccc(Br)cc4)c3)c2cc1OC
inactive: [1] 96.6% | [2] 83% | [3] 95.1% | [4] 98% | [5] 104% | [6] 83.6% | [7] 84.3% | [8] 85.1% | [9] 87% | [10] 101% | [11] 97.6% | [12] 35.9% | [13] 105% | [14] 78% | [15] 85.1% | [16] 94.5% | [17] 86.1% | [18] 82.2% | [19] 107% | [20] 89.8%

CC1(C)C(=O)/C(=C\c2cccnc2)C[C@]2(C)[C@H]3CC[C@@H]4[C@@H](C(=O)/C=C/c5ccncc5)CC[C@@]4(C)[C@]3(C)CC[C@@H]12
active: [1] 5.99% | [2] 1.56% | [4] 2.07% | [8] 1.98% | [9] -55.7% | [11] -1.7% | [12] 3.14% | [13] 0.438% | [15] -84.2% | [18] 1.24% | [20] -13%
inactive: [3] 39.9% | [5] 23.7% | [6] 16.1% | [7] 30.1% | [10] 12.3% | [14] 16.8% | [16] 27.3% | [17] 15.9% | [19] 49.3%
